# Screening results from PubChem.
# The sample as a whole holds a higher share of hits than the screen did.
# hDAT+cocaine = modulates human dopamine transporter uptake under cocaine; Q01959; LLC-PK1 hDAT cells, [14C]-dopamine uptake with cocaine IC80; actives deviate in either direction; B-score at 10 µM; 110,000 compounds, 1.3% hits; AID 449768;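 active = Z score or B-score, a plate-position-corrected score, falls beyond the plate's 99.7% confidence bounds, in either direction; inactive = both scores lie inside the 99.7% bounds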
# Target sequence (Q01959 whole entry, looked up): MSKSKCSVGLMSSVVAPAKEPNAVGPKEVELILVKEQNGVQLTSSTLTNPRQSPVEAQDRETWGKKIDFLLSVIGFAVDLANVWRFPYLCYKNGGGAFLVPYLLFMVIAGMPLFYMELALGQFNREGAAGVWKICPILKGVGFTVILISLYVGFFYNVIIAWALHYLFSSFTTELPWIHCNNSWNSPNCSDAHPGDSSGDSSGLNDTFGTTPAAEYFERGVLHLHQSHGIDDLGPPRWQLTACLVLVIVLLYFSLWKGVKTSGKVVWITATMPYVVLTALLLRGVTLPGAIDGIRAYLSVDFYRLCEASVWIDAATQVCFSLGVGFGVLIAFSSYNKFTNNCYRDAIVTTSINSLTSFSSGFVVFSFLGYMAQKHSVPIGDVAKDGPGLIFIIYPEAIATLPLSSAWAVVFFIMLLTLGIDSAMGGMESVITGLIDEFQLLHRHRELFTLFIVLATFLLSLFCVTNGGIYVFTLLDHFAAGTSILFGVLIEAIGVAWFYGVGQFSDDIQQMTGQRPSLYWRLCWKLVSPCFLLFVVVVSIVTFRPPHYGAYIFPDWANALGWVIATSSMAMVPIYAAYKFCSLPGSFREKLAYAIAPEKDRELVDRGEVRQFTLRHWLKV
# D1 allo mod = D1 dopamine receptor (human) allosteric modulation | P21728 | HEK293 D1, CRE-luciferase, dopamine EC30 potentiation; actives deviate in either direction | B-score at 10 µM | 58,000 compounds, 5.9% hits | AID 641;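 active = luminescence count or its row- and column-corrected plate score outside the 99.7% band of the plate's sample wells, on either side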
# EphB4 ephrin blk = blocks human EphB4 binding to ephrin-B2; AID 720; inhibition, % at 7 µM; P54760; 97,000 compounds, 0.15% hits; EphB4 LBD / TNYL-RAW-Alexa532 peptide, fluorescence polarization;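 active = inhibition above the screen-wide mean inhibition plus 3 SD, cut at about 15% in these data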
# D1 PAM confirm = confirmation of human D1 dopamine receptor allosteric modulators; shares compounds with D1 allo mod; HEK293 D1 CRE-luciferase, dopamine EC30 potentiation; stronger effect = higher value; luminescence at 10 µM; 2,200 compounds, 88% hits; AID 642;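 active = luminescence in either of two replicates above the same-plate mean plus 3 SD of the low-dose dopamine control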
# D1 ag no DA = D1 (human) signaling in absence of dopamine | luminescence at 10 µM | 1,900 compounds, 0.8% hits | shares compounds with D1 allo mod | HEK293 D1 CRE-luciferase, luminescence, no dopamine; stronger effect = higher value; in the data active = luminescence above about 3900
# Isoprot counter = isoproterenol response counter-screen activity for D1 modulators; HEK293 D1 CRE-luciferase, isoproterenol EC30 counter-screen; AID 647; calls only at 10 µM; 2,200 compounds, 63% hits; shares compounds with D1 allo mod;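 active = luminescence in either replicate above plate mean of wells with a partly effective reference agonist dose plus 3 SD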;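 note: isoproterenol raises cAMP through native beta-adrenoceptor Gs so signal bypasses D1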
# Numbers stand for hits; . = inactive; / = not tested or not shown; + = active, no number.
SMILES,hDAT+cocaine,D1 allo mod,EphB4 ephrin blk,D1 PAM confirm,D1 ag no DA,Isoprot counter
CC1=Nc2ccccc2/C1=C\c1nc(-c2ccccc2)oc1O,.,/,.,/,/,/
COC(=O)Oc1ccc(/C=N/NC(=O)CN(c2ccccc2Cl)S(C)(=O)=O)cc1OC,.,/,.,/,/,/
Cc1ccc(C(=O)COC(=O)CCC(=O)NC2CCCCC2)cc1C,.,/,.,/,/,/
CC(C)n1c(SCC(=O)c2ccc3c(c2)OCCO3)nc2c1c(=O)n(C)c(=O)n2C,.,.,/,/,/,/
O=C(NCCN1CCOCC1)c1ccc(Cl)cc1,.,.,.,/,/,/
COc1cc2c(cc1OC)-c1cc(OCCN3CCOCC3)nc(=O)n1CC2,.,.,.,/,/,/
O=C(NCc1ccc(F)cc1)c1cnn2ccccc12,.,/,.,/,/,/
COc1ccccc1CN1CCN(S(=O)(=O)c2ccccc2)CC1,.,/,.,/,/,/
Clc1ccccc1-c1nn2c(-c3ccncc3)nnc2s1,.,4.87,.,7940,.,.
Cc1ccc(C(=O)C(OC(=O)CNS(=O)(=O)c2ccccc2)c2ccccc2)cc1 (stereo unspecified),.,/,.,/,/,/
CCN(CC)S(=O)(=O)c1ccc(NC(=O)CC(NC(C)=O)c2ccccc2)cc1 (stereo unspecified),.,/,.,/,/,/
CNC(=O)c1ccc(N(Cc2ccccc2C)S(C)(=O)=O)cc1,.,.,.,/,/,/
Oc1ccccc1Nc1nc(NCC2CCCO2)c2ccccc2n1 (stereo unspecified),/,.,.,/,/,/
O=c1cc(N2CCCCC2)c(-c2ccccc2)nn1Cc1c(Cl)cccc1Cl,.,/,.,/,/,/
CCn1ncc(C2=NOC(C(=O)Nc3ccc4c(c3)OCO4)C2)c1C (stereo unspecified),.,4.57,/,7668,.,.
CCOc1ccc(C(=O)NCC(=O)OC(C)C(=O)NCc2ccco2)cc1OCC (stereo unspecified),.,6,.,.,/,+
COc1cccc(N=Cc2c(O)n(-c3cccc(C)n3)c(=O)c3ccccc23)c1,.,/,.,/,/,/
COCC(=O)Nc1nnc(Cc2ccc(OC)c(OC)c2)s1,.,9.8,.,19508,.,+
Cc1cc(-c2nc3ccccc3o2)c2ccccc2n1,.,15,.,14660,/,+
O=C(NCC1CC1)c1onc(CSc2ccncc2)c1C(=O)NCC1CC1,.,/,/,/,/,/
Cc1cccc(COCCN2CCN(S(=O)(=O)c3ccccc3)CCC2=O)c1,.,/,/,/,/,/
CCOc1ccc2c(c1)n([O-])c1c([n+]2=O)CCCC1,.,/,/,/,/,/
COc1nc(Nc2ccc(OC)c(Cl)c2)nc(OC)n1,.,4.3,.,10816,.,+
COc1ccc(N2C(=O)C3CCCN3C2c2cccc(C)c2)cc1Cl (stereo unspecified),.,.,.,/,/,/
CC(C)n1c(SCC(=O)N2CCCC2)nc2c1c(=O)n(C)c(=O)n2C,.,6.4,/,13032,.,.
SMILES,hDAT+cocaine,D1 allo mod,EphB4 ephrin blk,D1 PAM confirm,D1 ag no DA,Isoprot counter
CSc1ccc(-c2nc(CSCC(=O)N3CCOCC3)c(C)o2)cc1,.,26,.,.,.,.
COC(C[C@H](O)C[C@H](O)[C@H](C)OCc1ccccc1)OC,.,/,/,/,/,/
Cc1ccc(O)c(N=CC2=C(O)c3ccccc3C2=O)c1,.,.,.,/,/,/
O=S(=O)(c1cccs1)N1CCN(c2ncccn2)CC1,.,.,.,/,/,/
COc1ccc(C[C@H]2CN3C(=NC[C@@H]3Cc3ccc(O)cc3)N2C[C@H](C)NC(=O)c2ccc(C)c(Br)c2)cc1,.,/,/,/,/,/
COc1ccc(CCN(C)C(=O)CSc2nccn2C)cc1OC,.,4.5,.,9340,/,.
O=C1c2ccccc2C(Nc2ccc(F)c(Cl)c2)N1Cc1ccco1 (stereo unspecified),.,.,.,/,/,/
CCN1C(=O)N(c2ccc(Cl)cc2)C(C)=CC1(C)C,.,/,.,/,/,/
COC(=O)Nc1snnc1C,.,/,.,/,/,/
Cc1cc(C)c(NC(=O)/C=C\C(=O)O)c([N+](=O)[O-])c1,.,/,.,/,/,/
CCCCCn1c(SC(C)C(C)=O)nc2c1c(=O)[nH]c(=O)n2C (stereo unspecified),.,8,.,20968,.,+
CCOC(=O)c1c(-c2ccc(C)o2)csc1NC(=O)COC(=O)c1ccc(NC(N)=O)cc1,.,/,.,/,/,/
Clc1ccc(Nc2ccc(-n3ccnc3)nn2)cc1Cl,.,/,.,/,/,/
CCOC(=O)C(=O)Nc1nnc(Cc2ccc(OC)c(OC)c2)s1,.,/,.,/,/,/
COC(=O)c1ccccc1NC1CC(=O)N(c2c(C)cccc2C)C1=O (stereo unspecified),.,/,.,/,/,/
O=S(=O)(Nc1ccc(-c2nc3cccnc3s2)cc1)c1cccs1,.,8.5,.,19148,.,+
FC(F)(F)c1cc(-c2ccccc2)nc(NCC2CCCO2)n1 (stereo unspecified),.,/,.,/,/,/
Cn1cccc1Cc1nnc(SCC(=O)NC2CCCCC2)n1CCc1ccccc1,.,1.5,/,.,.,.
Cc1ccc(SCC(=O)N2c3ccccc3Sc3ccccc32)cc1,.,/,.,/,/,/
CS(=O)(=O)N(CC(=O)N/N=C/c1cccs1)c1cccc(Cl)c1Cl,.,/,.,/,/,/
COc1c(C(CC(C)C)OC(C)=O)ccc2c1C(=O)OCc1cc(C)cc(O)c1O2 (stereo unspecified),.,/,/,/,/,/
CC1(C)CC(=O)c2sc(N3CCCCC3)nc2C1,.,.,.,/,/,/
CSc1ncc(Cl)c(C(=O)NCc2ccc3c(c2)OCO3)n1,.,12,.,16252,.,+
O=C1CC(N(C(=O)c2ccco2)c2cccc(Cl)c2)C(=O)N1c1cccc(Cl)c1 (stereo unspecified),.,/,.,/,/,/
CON1C(=O)C(=O)N(OC)C(C)(C)C1C (stereo unspecified),.,/,.,/,/,/
SMILES,hDAT+cocaine,D1 allo mod,EphB4 ephrin blk,D1 PAM confirm,D1 ag no DA,Isoprot counter
COc1cc(-c2nnc(SCC(=O)/C(C#N)=C(\C)N)o2)cc(OC)c1OC,.,/,.,/,/,/
Clc1ccc(Cc2nn3c(Cn4nnc5ccccc54)nnc3s2)cc1,.,5.3,.,9044,.,+
C=CCc1cc(C)ccc1OCC(O)CN1CCN(c2ccccc2)CC1 (stereo unspecified),.,/,.,/,/,/
FC(F)(F)c1cc(-c2ccco2)nc(NCc2ccco2)n1,.,15,.,10384,.,+
Cc1ccc(Cn2c(=O)n(Cc3ccco3)c(=O)c3ccccc32)cc1,.,12.1,/,15080,.,+
COc1cccc(CNCCc2c[nH]c3ccccc23)c1OCc1ccc(F)cc1,.,/,.,/,/,/
O=c1c2c(-c3ccco3)csc2nc(SCc2cn3cccnc3n2)n1-c1ccccc1,.,8.4,.,15872,.,+
CC1(C)Cc2c(C#N)c(NC3CCCCC3)nc(-c3ccco3)c2CO1,.,3.4,/,8368,.,.
CNc1nc2c(c(=O)[nH]c(=O)n2C)n1CCOC,.,.,.,/,/,/
COc1ccc(S(=O)(=O)N(C)CC(=O)Nc2ccc(C(F)(F)F)cc2)cc1Cl,.,/,.,/,/,/
